Reference: the OligoGym collection

target: TBX10; assay: pooled miR-30 sensor sort-seq; sequence = guide strand; conditions: shRNA

Sequence | sensor-assay potency score (higher = more potent)
TGGAGGTGGAAGCTGAAGCTTT | -1.2
TTCATCTCCAGCTGAACTGTCA | -0.543
TATGGTGCTGGTCGGGTCCTTG | -1.11
TCCAGCTGAACTGTCACTCTGG | -0.454
TATCTCTTGTCGTCCAGGGGGA | -0.47
TTGGTGACGATCATCTCAGTGC | -0.282
TCACTCTGGACACACGTGGGTT | -1.06
TTGCTGGCGATTTTCAGCTGGG | -0.663
TTCTGATAGGCTGTCACTGCTG | -0.605
TAGCGCTCACTGTCCTTGCGTG | -0.517
ATACCTGTATCTCTTGTCGTCC | -0.36
TTGTTGGGGTCTTTCTCCCTGT | -0.814

target: TBX15; assay: as above; conditions: shRNA

Sequence | sensor-assay potency score (higher = more potent)
TAGGCTTCCATCTTGCTGTTGC | 0.42
TTTTAATCTGGTAATCTGCTGA | 0.443
TTAGATTACACAGCTGGCTTTC | -0.575
TTAATCTGGTAATCTGCTGATT | -0.87
TGTCTTTCCACTCTCATCCATT | -1.03
TTCAGTTCCAATATCATGGAAC | -0.282
TTGCTATGTAGTACTGCTGATG | -1.07
TTGTACACAGACAAATTCTTGG | -0.17
TACACAGACAAATTCTTGGTGA | 0.47
TTTCGGTCAATTTTTAATCTGG | -0.172
TTGATCATCCAACTCATTGTTG | -0.489
